# From PubChem BioAssay (NCI)
# About 83,000 compounds went through this panel and 20% of them were active in at least one assay; those are over-represented in the sample as a whole.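 Interpretation: 100, growth as untreated; towards 0, rising growth inhibition; 0, no net growth; 0 to -100, cell death. Compounds scoring below 10 were considered active.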 Unmarked numbers belong to inactive results. The source made the active and inactive calls.
# How the values were obtained:
# Assay in all cases: NCI-60 one-dose screen, 48 h (100 = growth as untreated, 0 = no growth, -100 = all killed)
# HCT-15 colon = settings: 10 µM
# HT29 colon = settings: 10 µM
# SNB-75 CNS = settings: 10 µM
# SNB-19 CNS = settings: 10 µM
# U251 CNS = settings: 10 µM
# PC-3 prostate = settings: 10 µM
# SK-MEL-5 melanoma = settings: 10 µM
# UACC-62 melanoma = settings: 10 µM unless noted
# LOX IMVI melanoma = settings: 10 µM
# SK-MEL-28 melanoma = settings: 10 µM
# SK-MEL-2 melanoma = settings: 10 µM
# EKVX NSCLC = settings: 10 µM
# SN12C renal = settings: 10 µM
# UO-31 renal = settings: 10 µM
# TK-10 renal = settings: 10 µM unless noted
# ACHN renal = settings: 10 µM
# CAKI-1 renal = settings: 10 µM
# A498 renal = settings: 10 µM
# CCRF-CEM leukemia = settings: 10 µM
# MOLT-4 leukemia = settings: 10 µM
SMILES,growth (HCT-15 colon),growth (HT29 colon),growth (SNB-75 CNS),growth (SNB-19 CNS) [%],growth (U251 CNS),growth (PC-3 prostate),growth (SK-MEL-5 melanoma),growth (UACC-62 melanoma),growth (LOX IMVI melanoma),growth (SK-MEL-28 melanoma),growth (SK-MEL-2 melanoma),growth (EKVX NSCLC),growth (SN12C renal) [%],growth (UO-31 renal),growth (TK-10 renal),growth (ACHN renal),growth (CAKI-1 renal),growth (A498 renal),growth (CCRF-CEM leukemia),growth (MOLT-4 leukemia)
O=C(O)CCCCNC(=O)c1ccccc1,102%,101%,103%,108,98.5%,100%,101%,110%,91.8%,111%,113%,103%,115,100%,101%,115%,107%,91.4%,110%,106%
NC(=O)c1ccc(N=C(N)N=C(N)N)cc1,95.7%,105%,91.2%,110,101%,93.1%,93.6%,105%,100%,111%,121%,73.5%,110,78.5%,77.5%,112%,93.4%,106%,99.6%,103%
Cc1cc(N)c(S(=O)(=O)O)c(N)c1,105%,111%,98.8%,90.7,98.7%,85.4%,104%,92.4%,94%,104%,109%,98.9%,93.8,79.1%,105%,100%,90.1%,101%,98.1%,5.11% (active)
CCOC(=O)c1ccc(Nc2sc(C(=O)c3cccc([N+](=O)[O-])c3)c(N)c2C#N)cc1,32.3%,8.29% (active),-6.96% (active),48.8,11.5%,31.1%,10.9%,28.6%,39.5%,63.1%,33%,62.1%,52.9,31.1%,74.1%,41.3%,-17.8% (active),38.4%,5.1% (active),23.6%
CN(C)C(=O)Oc1cccc([N+](C)(C)C)c1,95.6%,115%,85.1%,105,97.9%,98.5%,94.9%,104%,105%,108%,124%,93.1%,97.8,98.6%,125%,97.9%,89.9%,95.5%,113%,102%
COc1cc(C(=O)NC(=S)Nc2ccc3ccccc3c2)cc(OC)c1OC,87.4%,100%,92%,107,102%,82.4%,55.5%,36.5%,91%,98.1%,83.6%,102%,104,66.7%,117%,93.7%,75.1%,–,98.6%,89.4%
Cn1cnc2nc(Cl)nc(Cl)c21,31.7%,-29.9% (active),47.9%,61.4,14.2%,25.1%,16%,54.9%,18.1%,65.1%,-23.4% (active),104%,22.4,45.2%,4.15% (active),29.4%,-61.6% (active),62.6%,–,35.8%
CC1(O)CCCCC1O (configuration not stated),102%,106%,96.5%,97.3,104%,98.4%,107%,96.5%,106%,113%,91.8%,114%,95.1,79.3%,125%,102%,102%,–,107%,103%
O=C1N(C[P+](c2ccccc2)(c2ccccc2)c2ccccc2)CCCN1C[P+](c1ccccc1)(c1ccccc1)c1ccccc1,110%,102%,88.4%,98.3,95.2%,92.5%,106%,94.7%,108%,102%,122%,97%,97.3,87.1%,106%,97.1%,89.4%,85.5%,107%,97.7%
NC(=O)NC(=O)c1ccc(Cl)cc1,105%,94.3%,93.6%,111,106%,96.5%,107%,96.1%,103%,119%,92.2%,101%,104,77%,100%,105%,94.1%,102%,–,102%
O=C(O)C(O)c1ccccc1 (configuration not stated),113%,115%,94.8%,108,103%,97.3%,101%,107%,94.2%,107%,104%,99.9%,106,84.5%,103%,103%,96.8%,93.9%,106%,102%
O=[N+]([O-])c1ccccc1N=Nc1ccc(O)cc1O,112%,112%,91.5%,111,115%,97.2%,106%,124%,99.8%,121%,134%,116%,107,66.3%,140%,109%,95.1%,139%,–,101%
CC(C)OC(=O)c1cc(NC(=S)OC(C)C)ccc1Cl,87.8%,70.5%,109%,92.3,96.6%,83.3%,44%,77.1%,93.4%,101%,96.4%,85.8%,93,80.2%,86.1%,98.7%,53.6%,–,88.8%,75.7%
COC(=O)Nc1nc2ccc(C(=O)c3ccc(F)cc3)cc2[nH]1,5.81% (active),7.47% (active),31%,33.5,14.3%,2.25% (active),13.6%,36%,28.4%,54.2%,-20.1% (active),36.7%,29.8,1.98% (active),17.3%,33.2%,15.2%,7.59% (active),-46% (active),-27% (active)
COC(=O)c1cccc(Br)c1,101%,115%,96.5%,107,109%,86.4%,106%,97.2%,108%,118%,110%,87.1%,104,101%,106%,108%,102%,86.3%,98.2%,111%
Cc1ccc(/C(C#N)=C/c2ccc3c(c2)OCO3)cc1,69.5%,37.1%,67.8%,88.4,63.2%,81.9%,58.6%,73.5%,74.9%,81.4%,43.3%,87.3%,90.6,64.3%,80.8%,95.3%,53.6%,–,65.8%,63.6%
CC1(C)N=C(N)N=C(N)N1c1ccc(Cl)cc1,73.6%,29.8%,75.8%,58,31.5%,33.1%,31.7%,41.4%,24.6%,90.4%,71%,48.4%,41.4,85.9%,69.7%,67.4%,99.9%,120%,–,53.6%

SMILES,growth (HCT-15 colon),growth (HT29 colon),growth (SNB-75 CNS),growth (SNB-19 CNS) [%],growth (U251 CNS),growth (PC-3 prostate),growth (SK-MEL-5 melanoma),growth (UACC-62 melanoma),growth (LOX IMVI melanoma),growth (SK-MEL-28 melanoma),growth (SK-MEL-2 melanoma),growth (EKVX NSCLC),growth (SN12C renal) [%],growth (UO-31 renal),growth (TK-10 renal),growth (ACHN renal),growth (CAKI-1 renal),growth (A498 renal),growth (CCRF-CEM leukemia),growth (MOLT-4 leukemia)
Cc1cccc([N+](=O)[O-])c1Cl,99.6%,112%,95.2%,106,102%,102%,98.8%,105%,101%,107%,109%,96.8%,106,87.3%,119%,97.4%,92.3%,94.5%,99%,122%
CCOC(=O)CNN,108%,105%,94.7%,100,95.7%,99.3%,90.5%,103%,90.6%,115%,113%,113%,101,91.4%,102%,119%,106%,79.6%,97.8%,112%
C/C(O)=C(\C=N\C(N)=S)C(=O)Nc1ccccc1,110%,101%,88.1%,100,97.4%,93.5%,97.6%,96.8%,96.7%,116%,107%,106%,94.1,91.5%,124%,103%,97.8%,98.6%,–,103%
O=[N+]([O-])c1ccc(S(=O)(=O)NN=C2CCCCC2)cc1,115%,107%,87.8%,99.8,111%,96.8%,105%,117%,95%,110%,147%,104%,103,67.8%,128%,100%,92.5%,123%,–,98.7%
O=c1[nH]c(O)c(/C=C2/C=Nc3ccccc32)[nH]1,81.2%,95.3%,77.4%,104,103%,83.4%,91.2%,95.7%,96.6%,111%,104%,95%,98.3,68.7%,99.9%,87%,106%,86%,58.2%,73.7%
CCOC(=O)C1OC1c1ccccc1 (configuration not stated),103%,112%,92%,103,98.7%,98.8%,99.6%,101%,101%,110%,114%,98.4%,105,89.2%,103%,104%,98.6%,96.8%,109%,107%
Nc1ccc(C(=O)c2ccc(N)c(Br)c2)cc1Br,18%,-14.2% (active),-5.35% (active),33.4,18.2%,22.4%,8.91% (active),28.7%,12.9%,45%,8.1% (active),50.9%,29.2,58.8%,22.5%,33.4%,42.9%,28.6%,13.4%,35.5%
Cc1cc(C(O)(c2ccc(Nc3ccccc3)cc2)c2ccc(Nc3ccc(S(=O)(=O)O)cc3)cc2)ccc1N (configuration not stated),-54% (active),-78.4% (active),16.8%,19.7,-59.4% (active),12.1%,-90.4% (active),-22.7% (active),-65.9% (active),-86.9% (active),-33.1% (active),9.86% (active),22.5,3.47% (active),7.3% (active),-13.2% (active),31.7%,2.33% (active),2.35% (active),8.2% (active)
CN(C)c1ccc(S(=O)(=O)O)cc1,102%,102%,96.3%,109,108%,88.9%,98.9%,108%,102%,110%,86.2%,107%,105,87.9%,89.2%,93.9%,105%,94.9%,95.9%,107%
CC(=O)OC1CC2C(C)(C)OC3CC(=O)OCC32C2CCC3(C)C(=CCC3c3ccoc3)C12C (configuration not stated),108%,102%,97%,101,107%,105%,92.5%,72.1%,98.4%,86.9%,99.5%,102%,105,86.9%,107%,101%,98.7%,110%,101%,90.8%
CCCCCCCCCCCCCCCCC1CC(=O)OC1=O (configuration not stated),107%,109%,101%,105,96.4%,98.9%,103%,102%,103%,105%,113%,96.9%,101,93.5%,107%,110%,97.9%,–,96.5%,118%
CC1SC(N)=NC1=O (configuration not stated),114%,128%,103%,109,113%,106%,113%,100%,104%,112%,111%,96.2%,120,92.2%,108%,108%,103%,107%,99.3%,122%
O=C(O)C(Cc1ccccc1)C(=O)O,103%,123%,95.9%,106,108%,94%,89.6%,101%,100%,113%,111%,106%,103,91.6%,105%,111%,102%,89.1%,97.9%,116%
CC1=C(/C=C/C(C)=C/C=C/C(C)=C/CO)C(C)(C)CCC1,112%,112%,95.3%,95.7,102%,96.5%,107%,99.2%,94.7%,113%,107%,108%,104,87.3%,111%,106%,88.6%,98%,–,97.9%
CC1=CC(=O)c2ccccc2C1=O,102%,112%,90.9%,101,101%,108%,103%,100%,96.5%,116%,110%,114%,99.3,70%,124%,95.2%,97.5%,103%,–,114%
CC1(C)N=C(N)N=C(N)N1c1cccc(Br)c1,32.4%,28.4%,58.6%,44.9,32.9%,38.5%,26.7%,30.2%,20.2%,72.5%,65.3%,45.1%,37.3,50.2%,51.7%,30.2%,70%,104%,36.1%,41.4%
